Results: the supplement of paper PMC11732987, “Enantioselective OTUD7B fragment discovery through chemoproteomics screening and high-throughput optimisation” (Communications Chemistry, 2025)
Unmarked numbers belong to inactive results.

Compound: COc1cccc(CN(C)C(=O)CCl)c1
Assay: log2 ratio of Biotin-Ahx-Ub-VS probe labelling (compound/DMSO); higher = less target engagement, active = hit call of the paper (q ≤ 0.05, log2 ratio ≤ -1)
Settings: compound concentration: 50uM; treatment time: 3 h
Procedure: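 Round 2 competitive ABPP in HEK293T lysate. Compounds were tested at 50 and 200 µM for 3 h, followed by Biotin-Ahx-Ub-VS enrichment and diaPASEF LC-MS/MS. Values are the average log2 ratio (compound/DMSO) from an unpaired t-test (n=3 treated, n=26 DMSO).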

UniProt Q9Y5T5, sequence (Q9Y5T5 whole entry, looked up): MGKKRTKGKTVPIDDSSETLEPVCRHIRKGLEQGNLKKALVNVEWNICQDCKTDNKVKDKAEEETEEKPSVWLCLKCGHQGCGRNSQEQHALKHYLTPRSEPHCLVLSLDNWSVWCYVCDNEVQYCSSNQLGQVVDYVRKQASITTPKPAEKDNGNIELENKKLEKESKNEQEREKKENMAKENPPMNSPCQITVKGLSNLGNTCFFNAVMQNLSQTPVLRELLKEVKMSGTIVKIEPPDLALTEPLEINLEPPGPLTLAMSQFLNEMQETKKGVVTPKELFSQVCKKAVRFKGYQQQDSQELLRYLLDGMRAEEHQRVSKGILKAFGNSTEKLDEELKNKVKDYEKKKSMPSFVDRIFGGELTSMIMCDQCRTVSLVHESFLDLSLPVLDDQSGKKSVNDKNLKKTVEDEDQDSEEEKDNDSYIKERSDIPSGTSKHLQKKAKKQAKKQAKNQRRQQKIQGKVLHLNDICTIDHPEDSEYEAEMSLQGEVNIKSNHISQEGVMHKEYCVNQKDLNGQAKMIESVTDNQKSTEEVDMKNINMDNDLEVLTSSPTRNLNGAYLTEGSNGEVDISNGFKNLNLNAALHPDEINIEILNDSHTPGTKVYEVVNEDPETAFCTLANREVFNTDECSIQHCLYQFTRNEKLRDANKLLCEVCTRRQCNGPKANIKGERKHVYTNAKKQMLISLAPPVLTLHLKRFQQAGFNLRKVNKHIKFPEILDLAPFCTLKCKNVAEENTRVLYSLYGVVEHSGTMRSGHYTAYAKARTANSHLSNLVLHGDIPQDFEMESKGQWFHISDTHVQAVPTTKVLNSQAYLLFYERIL
UniProt Q13107, sequence (Q13107 whole entry): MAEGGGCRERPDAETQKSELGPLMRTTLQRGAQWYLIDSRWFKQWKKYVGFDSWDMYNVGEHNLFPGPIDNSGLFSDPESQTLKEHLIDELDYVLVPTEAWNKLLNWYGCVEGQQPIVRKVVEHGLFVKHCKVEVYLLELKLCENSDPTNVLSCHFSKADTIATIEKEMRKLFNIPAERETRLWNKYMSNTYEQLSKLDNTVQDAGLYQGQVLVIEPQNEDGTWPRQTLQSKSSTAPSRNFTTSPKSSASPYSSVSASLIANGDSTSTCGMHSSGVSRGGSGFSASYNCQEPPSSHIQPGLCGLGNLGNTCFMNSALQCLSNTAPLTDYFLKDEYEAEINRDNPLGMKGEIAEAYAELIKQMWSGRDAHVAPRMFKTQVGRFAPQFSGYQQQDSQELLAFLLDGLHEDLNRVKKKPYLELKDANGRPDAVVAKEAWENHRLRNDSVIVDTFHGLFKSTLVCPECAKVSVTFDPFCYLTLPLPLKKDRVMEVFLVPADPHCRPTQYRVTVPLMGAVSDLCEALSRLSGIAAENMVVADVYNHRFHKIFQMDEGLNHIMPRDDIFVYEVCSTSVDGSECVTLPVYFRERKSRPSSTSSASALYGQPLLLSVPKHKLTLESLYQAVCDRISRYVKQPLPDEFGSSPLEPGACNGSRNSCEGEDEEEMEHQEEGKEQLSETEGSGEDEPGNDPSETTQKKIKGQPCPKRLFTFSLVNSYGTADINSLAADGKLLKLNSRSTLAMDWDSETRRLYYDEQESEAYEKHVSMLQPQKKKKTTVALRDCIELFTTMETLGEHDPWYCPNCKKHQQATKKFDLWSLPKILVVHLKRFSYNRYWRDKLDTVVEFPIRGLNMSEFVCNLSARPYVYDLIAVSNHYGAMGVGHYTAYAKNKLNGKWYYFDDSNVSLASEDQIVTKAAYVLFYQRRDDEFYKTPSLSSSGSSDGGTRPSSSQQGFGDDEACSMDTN
UniProt Q9UGI0, sequence (Q9UGI0 whole entry): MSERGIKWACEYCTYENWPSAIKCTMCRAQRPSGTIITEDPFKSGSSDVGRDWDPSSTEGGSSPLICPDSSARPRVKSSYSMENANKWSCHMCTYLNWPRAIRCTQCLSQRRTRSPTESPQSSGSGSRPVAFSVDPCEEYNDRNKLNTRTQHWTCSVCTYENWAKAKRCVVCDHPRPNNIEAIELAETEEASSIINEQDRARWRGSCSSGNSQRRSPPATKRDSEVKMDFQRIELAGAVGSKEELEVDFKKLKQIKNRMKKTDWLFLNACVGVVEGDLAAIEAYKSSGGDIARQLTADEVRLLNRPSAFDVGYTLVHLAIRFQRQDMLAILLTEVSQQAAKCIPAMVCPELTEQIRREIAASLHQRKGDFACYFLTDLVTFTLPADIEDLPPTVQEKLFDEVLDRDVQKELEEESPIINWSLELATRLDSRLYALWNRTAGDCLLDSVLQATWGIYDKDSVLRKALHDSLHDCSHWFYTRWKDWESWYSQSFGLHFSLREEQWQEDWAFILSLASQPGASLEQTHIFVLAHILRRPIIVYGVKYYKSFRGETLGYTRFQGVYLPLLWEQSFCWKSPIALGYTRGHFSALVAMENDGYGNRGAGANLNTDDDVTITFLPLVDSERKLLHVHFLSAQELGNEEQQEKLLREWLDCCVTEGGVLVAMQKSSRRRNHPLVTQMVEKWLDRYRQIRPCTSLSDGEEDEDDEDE
UniProt Q9P275, sequence (Q9P275 whole entry): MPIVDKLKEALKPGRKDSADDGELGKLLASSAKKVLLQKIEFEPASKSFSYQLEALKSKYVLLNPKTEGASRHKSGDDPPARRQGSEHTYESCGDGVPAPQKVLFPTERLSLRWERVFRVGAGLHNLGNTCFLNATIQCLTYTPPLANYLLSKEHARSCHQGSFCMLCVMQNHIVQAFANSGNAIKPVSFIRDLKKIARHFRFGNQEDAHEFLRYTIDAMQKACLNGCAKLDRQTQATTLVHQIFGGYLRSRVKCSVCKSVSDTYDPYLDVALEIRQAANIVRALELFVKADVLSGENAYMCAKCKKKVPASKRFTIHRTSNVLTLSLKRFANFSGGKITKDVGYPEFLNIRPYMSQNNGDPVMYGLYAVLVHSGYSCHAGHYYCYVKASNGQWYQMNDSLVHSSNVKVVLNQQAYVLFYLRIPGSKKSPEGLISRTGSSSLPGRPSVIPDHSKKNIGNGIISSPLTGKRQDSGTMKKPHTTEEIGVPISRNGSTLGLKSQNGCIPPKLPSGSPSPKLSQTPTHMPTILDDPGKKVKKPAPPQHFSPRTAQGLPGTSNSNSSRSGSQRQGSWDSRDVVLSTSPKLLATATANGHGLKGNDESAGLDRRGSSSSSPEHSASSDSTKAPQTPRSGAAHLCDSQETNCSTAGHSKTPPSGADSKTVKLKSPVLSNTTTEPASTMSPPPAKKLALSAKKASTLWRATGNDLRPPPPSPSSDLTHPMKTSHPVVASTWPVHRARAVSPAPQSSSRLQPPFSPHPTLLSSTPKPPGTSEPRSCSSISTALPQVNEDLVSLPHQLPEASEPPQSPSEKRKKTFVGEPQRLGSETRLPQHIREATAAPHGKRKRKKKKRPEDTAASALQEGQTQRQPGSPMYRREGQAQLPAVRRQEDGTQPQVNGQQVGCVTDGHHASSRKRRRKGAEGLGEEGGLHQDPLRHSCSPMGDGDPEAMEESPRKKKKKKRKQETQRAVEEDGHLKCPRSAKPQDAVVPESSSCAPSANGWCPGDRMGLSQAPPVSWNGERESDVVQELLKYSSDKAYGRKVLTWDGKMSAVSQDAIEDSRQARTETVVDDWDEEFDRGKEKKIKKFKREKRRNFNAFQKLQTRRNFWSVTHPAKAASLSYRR
UniProt Q9UPT9, sequence (Q9UPT9 whole entry): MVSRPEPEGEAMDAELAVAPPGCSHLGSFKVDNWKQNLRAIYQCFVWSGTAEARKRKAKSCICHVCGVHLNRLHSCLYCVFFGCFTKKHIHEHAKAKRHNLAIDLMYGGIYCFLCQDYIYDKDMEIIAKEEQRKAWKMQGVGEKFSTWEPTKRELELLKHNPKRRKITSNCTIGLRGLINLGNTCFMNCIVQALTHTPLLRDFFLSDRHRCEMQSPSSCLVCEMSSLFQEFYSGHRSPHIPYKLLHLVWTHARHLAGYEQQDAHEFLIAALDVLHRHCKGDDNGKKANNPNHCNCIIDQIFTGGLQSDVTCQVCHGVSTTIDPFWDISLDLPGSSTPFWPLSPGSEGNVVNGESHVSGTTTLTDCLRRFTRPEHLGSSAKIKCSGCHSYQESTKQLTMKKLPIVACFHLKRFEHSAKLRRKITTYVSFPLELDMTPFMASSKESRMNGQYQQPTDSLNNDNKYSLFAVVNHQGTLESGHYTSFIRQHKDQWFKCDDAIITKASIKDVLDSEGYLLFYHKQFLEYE
UniProt Q92560, sequence (Q92560 whole entry): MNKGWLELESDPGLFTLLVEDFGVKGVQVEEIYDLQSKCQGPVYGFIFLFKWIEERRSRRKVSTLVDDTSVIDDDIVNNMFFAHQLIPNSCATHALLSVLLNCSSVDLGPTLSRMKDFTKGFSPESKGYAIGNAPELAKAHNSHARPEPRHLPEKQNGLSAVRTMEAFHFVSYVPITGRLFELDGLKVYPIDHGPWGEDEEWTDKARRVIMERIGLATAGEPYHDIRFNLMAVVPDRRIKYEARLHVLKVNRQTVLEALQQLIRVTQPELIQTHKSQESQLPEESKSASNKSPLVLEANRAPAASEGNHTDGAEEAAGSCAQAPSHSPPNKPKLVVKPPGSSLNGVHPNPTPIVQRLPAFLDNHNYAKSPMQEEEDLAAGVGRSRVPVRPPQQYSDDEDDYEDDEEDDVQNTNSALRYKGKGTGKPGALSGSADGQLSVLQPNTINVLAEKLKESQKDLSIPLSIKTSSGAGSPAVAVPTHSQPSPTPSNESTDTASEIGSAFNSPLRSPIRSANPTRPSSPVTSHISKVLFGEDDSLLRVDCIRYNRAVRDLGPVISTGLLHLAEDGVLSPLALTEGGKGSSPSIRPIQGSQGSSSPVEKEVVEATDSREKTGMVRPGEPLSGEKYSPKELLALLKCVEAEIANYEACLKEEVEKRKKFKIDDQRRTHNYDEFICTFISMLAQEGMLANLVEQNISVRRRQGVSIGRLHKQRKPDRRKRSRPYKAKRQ

| Target | log2 ratio of Biotin-Ahx-Ub-VS probe labelling |
| --- | --- |
| UniProt Q70EL2 | -0.17 |
| USP9X (UniProt Q93008) | -0.0295 |
| ATXN3 (UniProt P54252) | -0.217 |
| USP12 (UniProt O75317) | -0.38 |
| UCHL3 (UniProt P15374) | -0.285 |
| UniProt Q5T2D3 | -0.199 |
| USP14 (UniProt P54578) | -0.0931 |
| OTUB1 (UniProt Q96FW1) | -0.0418 |
| UniProt Q9UGI0 | -0.354 |
| USP5 (UniProt P45974) | 0.274 |
| USP7 (UniProt Q93009) | -0.4 |
| USP16 (UniProt Q9Y5T5) | 0.0263 |
| UniProt P51784 | 0.0601 |
| USP39 (UniProt Q53GS9) | -0.0648 |
| UniProt Q9P2H5 | -0.267 |
| BAP1 (UniProt Q92560) | -1.22 (active) |
| UCHL5 (UniProt Q9Y5K5) | -0.115 |
| USP4 (UniProt Q13107) | -1.18 (active) |
| USP22 (UniProt Q9UPT9) | 0.0954 |
| USP36 (UniProt Q9P275) | -0.0259 |

Same assay, conditions: compound concentration: 200uM; treatment time: 3 h

| Target | log2 ratio of Biotin-Ahx-Ub-VS probe labelling |
| --- | --- |
| UniProt Q70EL2 | -1.02 (active) |
| USP9X (UniProt Q93008) | -0.23 |
| ATXN3 (UniProt P54252) | -0.786 |
| USP12 (UniProt O75317) | 0.0984 |
| UCHL3 (UniProt P15374) | -0.275 |
| UniProt Q5T2D3 | 0.0147 |
| USP14 (UniProt P54578) | -0.202 |
| OTUB1 (UniProt Q96FW1) | 0.0222 |
| UniProt Q9UGI0 | -0.0472 |
| USP5 (UniProt P45974) | 0.357 |
| USP7 (UniProt Q93009) | -1.53 (active) |
| USP16 (UniProt Q9Y5T5) | -0.213 |
| UniProt P51784 | -0.0791 |
| USP39 (UniProt Q53GS9) | -0.162 |
| UniProt Q9P2H5 | -0.143 |
| BAP1 (UniProt Q92560) | -3.29 (active) |
| UCHL5 (UniProt Q9Y5K5) | -0.295 |
| USP4 (UniProt Q13107) | -0.498 |
| USP22 (UniProt Q9UPT9) | -0.231 |
| USP36 (UniProt Q9P275) | 0.018 |
